Experimental data as given in the supplement of paper PMC10849652.
Targets with a hit are over-represented here; the source holds about 7,900 in all. About 0.6% of all pairs of compound and target were hits.

What follows are targets tested with C1=CC2=NC=CN=C2C=C1/C=C/3\C(=O)NC(=O)S3 (assay: log2 fold change, soluble protein after heating vs DMSO (PISA); higher = thermal stabilisation; K562 cells, 10 uM, 30 min; active = over 0.2 and 3.5 SD of the protein, either way, in both replicates (recomputed)).
Outline: (§1)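 K562 cells at 2×10^6 cells/mL were given 10 μM compound for 30 min. Aliquots then went through 3 min of heating across 48°C-58°C, were pooled, and were extracted in PBS with 0.5% NP-40 at 4°C, and the supernatant after 21,000xg for 90 min was quantified by TMTpro 16plex LC-MS/MS with channel sums equalised. Thermal stability relative to control samples, from duplicates, is given as log2 fold change.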

UniProt Q9Y5K5, sequence (Q9Y5K5 whole entry, looked up): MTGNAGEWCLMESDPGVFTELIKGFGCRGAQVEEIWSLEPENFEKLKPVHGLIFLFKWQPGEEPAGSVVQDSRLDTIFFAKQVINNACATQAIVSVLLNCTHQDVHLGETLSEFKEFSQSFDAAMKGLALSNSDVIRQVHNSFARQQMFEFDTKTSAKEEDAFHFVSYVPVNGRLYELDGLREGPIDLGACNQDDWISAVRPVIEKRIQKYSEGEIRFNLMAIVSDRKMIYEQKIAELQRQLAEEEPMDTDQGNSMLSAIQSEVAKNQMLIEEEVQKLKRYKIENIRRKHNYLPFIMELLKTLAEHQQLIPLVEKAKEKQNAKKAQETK
UniProt Q93009, sequence (Q93009 whole entry, looked up): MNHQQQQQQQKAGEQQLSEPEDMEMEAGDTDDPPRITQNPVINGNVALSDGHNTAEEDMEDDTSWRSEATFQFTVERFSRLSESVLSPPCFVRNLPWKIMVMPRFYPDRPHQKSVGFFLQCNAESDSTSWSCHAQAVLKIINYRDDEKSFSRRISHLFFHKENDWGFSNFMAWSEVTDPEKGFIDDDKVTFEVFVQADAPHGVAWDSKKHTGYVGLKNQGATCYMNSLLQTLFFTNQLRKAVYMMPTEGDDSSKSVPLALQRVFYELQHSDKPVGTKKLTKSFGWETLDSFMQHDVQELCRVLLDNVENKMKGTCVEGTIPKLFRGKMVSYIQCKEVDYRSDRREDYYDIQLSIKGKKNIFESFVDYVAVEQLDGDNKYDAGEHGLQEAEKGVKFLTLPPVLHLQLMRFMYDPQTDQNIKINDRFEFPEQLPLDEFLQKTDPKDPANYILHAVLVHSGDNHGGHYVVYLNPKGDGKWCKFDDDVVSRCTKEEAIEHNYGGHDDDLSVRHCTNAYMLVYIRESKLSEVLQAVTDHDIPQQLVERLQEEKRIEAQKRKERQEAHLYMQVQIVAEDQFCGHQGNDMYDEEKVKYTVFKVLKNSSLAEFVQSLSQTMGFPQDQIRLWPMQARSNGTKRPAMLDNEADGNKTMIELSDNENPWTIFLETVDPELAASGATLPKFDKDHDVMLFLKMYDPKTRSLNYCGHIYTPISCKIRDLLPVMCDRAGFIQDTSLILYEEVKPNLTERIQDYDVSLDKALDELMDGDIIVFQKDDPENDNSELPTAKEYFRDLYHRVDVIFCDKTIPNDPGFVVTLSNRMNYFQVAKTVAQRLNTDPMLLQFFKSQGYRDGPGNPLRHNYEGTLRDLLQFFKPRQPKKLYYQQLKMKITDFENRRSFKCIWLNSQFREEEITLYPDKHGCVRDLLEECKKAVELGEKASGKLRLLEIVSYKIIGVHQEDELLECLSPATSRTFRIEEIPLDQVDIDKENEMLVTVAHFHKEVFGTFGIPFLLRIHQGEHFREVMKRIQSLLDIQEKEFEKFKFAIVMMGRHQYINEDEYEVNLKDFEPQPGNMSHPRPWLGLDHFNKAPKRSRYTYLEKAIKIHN
UniProt O15213, sequence (O15213 whole entry, looked up): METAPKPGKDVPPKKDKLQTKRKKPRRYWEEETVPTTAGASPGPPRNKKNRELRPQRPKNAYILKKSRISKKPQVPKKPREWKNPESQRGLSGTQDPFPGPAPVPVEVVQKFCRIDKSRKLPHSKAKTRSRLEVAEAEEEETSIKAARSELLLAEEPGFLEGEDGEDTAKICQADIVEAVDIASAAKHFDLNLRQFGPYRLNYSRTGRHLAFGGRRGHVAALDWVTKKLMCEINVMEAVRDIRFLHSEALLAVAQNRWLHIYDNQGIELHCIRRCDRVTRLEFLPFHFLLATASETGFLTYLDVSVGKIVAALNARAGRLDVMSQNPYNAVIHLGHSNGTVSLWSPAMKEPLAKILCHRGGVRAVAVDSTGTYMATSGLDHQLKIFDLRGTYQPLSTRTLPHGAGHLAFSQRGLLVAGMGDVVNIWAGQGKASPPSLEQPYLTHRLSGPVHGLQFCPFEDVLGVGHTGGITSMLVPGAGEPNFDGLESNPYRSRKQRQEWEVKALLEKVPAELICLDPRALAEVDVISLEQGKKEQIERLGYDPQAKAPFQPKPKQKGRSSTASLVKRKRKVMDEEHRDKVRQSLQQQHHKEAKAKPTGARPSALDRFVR
UniProt Q502W6, sequence (Q502W6 whole entry, looked up): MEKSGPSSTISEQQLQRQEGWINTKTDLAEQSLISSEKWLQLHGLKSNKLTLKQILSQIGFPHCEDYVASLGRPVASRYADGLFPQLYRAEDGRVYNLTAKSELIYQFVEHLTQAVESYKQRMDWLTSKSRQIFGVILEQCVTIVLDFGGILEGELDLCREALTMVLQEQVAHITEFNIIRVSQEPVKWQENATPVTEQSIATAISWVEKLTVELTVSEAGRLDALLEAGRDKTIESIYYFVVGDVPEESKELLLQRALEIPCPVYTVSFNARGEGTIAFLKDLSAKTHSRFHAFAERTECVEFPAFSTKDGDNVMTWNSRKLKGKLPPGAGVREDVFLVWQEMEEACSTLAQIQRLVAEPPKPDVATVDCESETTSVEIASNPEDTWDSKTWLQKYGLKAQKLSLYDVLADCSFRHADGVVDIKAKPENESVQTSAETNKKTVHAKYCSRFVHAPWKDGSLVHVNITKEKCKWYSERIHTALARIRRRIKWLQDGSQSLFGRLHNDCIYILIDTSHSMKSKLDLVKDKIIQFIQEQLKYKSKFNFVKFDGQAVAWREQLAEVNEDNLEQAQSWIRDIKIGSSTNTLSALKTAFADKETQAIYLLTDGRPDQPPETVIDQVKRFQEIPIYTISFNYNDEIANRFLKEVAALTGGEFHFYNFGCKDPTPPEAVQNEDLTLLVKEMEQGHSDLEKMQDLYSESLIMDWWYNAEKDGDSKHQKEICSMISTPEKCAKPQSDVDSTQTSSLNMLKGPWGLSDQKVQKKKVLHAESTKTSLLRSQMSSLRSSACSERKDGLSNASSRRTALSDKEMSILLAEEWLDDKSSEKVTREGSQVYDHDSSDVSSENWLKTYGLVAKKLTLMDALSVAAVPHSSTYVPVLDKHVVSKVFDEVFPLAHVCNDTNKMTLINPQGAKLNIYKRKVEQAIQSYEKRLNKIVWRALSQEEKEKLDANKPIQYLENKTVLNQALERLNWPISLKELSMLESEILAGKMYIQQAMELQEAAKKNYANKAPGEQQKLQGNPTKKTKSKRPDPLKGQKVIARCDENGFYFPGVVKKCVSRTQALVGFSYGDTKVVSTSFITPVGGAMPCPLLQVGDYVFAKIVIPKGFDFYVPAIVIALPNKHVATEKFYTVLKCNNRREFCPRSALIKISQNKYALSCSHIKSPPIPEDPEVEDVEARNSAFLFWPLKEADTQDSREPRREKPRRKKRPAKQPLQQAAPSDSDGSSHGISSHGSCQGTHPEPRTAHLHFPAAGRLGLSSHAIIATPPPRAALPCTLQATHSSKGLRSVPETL
UniProt Q96AX1, sequence (Q96AX1 whole entry, looked up): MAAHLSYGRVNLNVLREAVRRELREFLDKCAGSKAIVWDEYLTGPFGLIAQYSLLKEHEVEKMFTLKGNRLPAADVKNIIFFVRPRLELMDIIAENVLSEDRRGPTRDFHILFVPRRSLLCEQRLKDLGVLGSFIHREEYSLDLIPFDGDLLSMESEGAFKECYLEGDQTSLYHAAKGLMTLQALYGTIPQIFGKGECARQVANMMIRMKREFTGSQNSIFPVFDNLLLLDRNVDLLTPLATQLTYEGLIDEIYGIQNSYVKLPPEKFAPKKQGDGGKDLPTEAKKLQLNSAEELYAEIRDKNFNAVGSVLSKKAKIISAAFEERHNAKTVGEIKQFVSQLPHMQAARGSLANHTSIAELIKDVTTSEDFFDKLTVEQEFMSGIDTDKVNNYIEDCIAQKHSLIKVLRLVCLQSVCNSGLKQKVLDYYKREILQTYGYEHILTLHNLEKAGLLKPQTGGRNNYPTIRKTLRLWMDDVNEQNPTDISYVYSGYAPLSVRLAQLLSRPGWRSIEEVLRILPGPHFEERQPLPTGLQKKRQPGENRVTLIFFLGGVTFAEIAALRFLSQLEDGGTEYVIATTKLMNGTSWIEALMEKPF
UniProt O43592, sequence (O43592 whole entry, looked up): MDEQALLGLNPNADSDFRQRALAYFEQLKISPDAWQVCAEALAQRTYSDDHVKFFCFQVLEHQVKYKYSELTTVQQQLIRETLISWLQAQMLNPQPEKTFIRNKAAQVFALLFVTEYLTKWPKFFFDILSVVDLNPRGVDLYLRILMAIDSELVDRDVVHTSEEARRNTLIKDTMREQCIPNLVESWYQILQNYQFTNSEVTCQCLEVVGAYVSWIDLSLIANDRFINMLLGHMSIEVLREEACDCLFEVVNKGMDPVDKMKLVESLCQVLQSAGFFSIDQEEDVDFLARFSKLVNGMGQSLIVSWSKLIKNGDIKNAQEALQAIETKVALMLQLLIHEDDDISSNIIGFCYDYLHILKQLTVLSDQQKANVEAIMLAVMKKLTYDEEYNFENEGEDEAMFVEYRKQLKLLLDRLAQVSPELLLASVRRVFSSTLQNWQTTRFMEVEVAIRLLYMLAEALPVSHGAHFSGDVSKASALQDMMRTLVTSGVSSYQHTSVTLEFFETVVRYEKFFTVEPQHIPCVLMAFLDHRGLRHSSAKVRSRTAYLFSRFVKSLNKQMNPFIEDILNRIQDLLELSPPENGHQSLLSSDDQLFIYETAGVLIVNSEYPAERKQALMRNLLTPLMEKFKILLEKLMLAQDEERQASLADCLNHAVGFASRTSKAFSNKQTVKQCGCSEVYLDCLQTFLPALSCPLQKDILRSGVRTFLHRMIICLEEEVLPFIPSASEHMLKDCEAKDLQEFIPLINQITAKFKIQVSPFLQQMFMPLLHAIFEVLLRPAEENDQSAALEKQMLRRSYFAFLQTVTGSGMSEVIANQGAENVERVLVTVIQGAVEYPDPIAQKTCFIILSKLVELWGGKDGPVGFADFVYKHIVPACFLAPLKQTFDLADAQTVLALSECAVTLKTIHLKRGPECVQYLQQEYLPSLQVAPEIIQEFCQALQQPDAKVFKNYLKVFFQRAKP
UniProt Q86SZ2, sequence (Q86SZ2 whole entry, looked up): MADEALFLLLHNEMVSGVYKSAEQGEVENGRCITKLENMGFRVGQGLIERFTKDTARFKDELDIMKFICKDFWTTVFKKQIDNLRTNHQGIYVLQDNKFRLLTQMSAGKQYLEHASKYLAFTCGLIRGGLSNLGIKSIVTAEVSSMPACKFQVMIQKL

log2 fold change, inactive:
TRAPPC6B (UniProt Q86SZ2) -0.006
UCHL5 isoform 3 (UniProt Q9Y5K5) 0.125
XPOT (UniProt O43592) 0.065
TMEM208 (UniProt Q9BTX3) 0.011
UFM1 (UniProt P61960) -0.002
UQCR10 (UniProt Q9UDW1) 0.014
USP7 (UniProt Q93009) 0.004
WDR46 (UniProt O15213) 0.065
TTI2 (UniProt Q6NXR4) -0.036
XPO1 (UniProt O14980) 0.041
TRMT10A (UniProt Q8TBZ6) 0.02
TMEM87B (UniProt Q96K49) 0.055
VPS13B (UniProt Q7Z7G8) -0.025
VPS33A (UniProt Q96AX1) 0.013
VWA3B isoform 6 (UniProt Q502W6) 0.111

The targets below were run with C1=CC=C(C=C1)C2=NC(=C(N2)C3=CC=NC=C3)C4=CC(=C(C=C4)Cl)O in the same assay as above.
Outline: as §1

log2 fold change, inactive:
TMEM223 (UniProt A0PJW6) -0.007
USP25 isoform 3 (UniProt Q9UHP3) -0.024
VPS41 (UniProt P49754) 0.004
WDR47 (UniProt O94967) 0.047
TMEM128 (UniProt Q5BJH2) -0.081
WDR41 (UniProt Q9HAD4) -0.005
TMEM9 (UniProt Q9P0T7) 0.037
VPS51 (UniProt Q9UID3) -0.014
TYW1 (UniProt Q9NV66) 0.042
TUBAL3 (UniProt A6NHL2) 0.031
TOM1L1 (UniProt O75674) -0.023
TPR (UniProt P12270) -0.104
TP53BP1 isoform 2 (UniProt Q12888) -0.024
TRAPPC2L (UniProt Q9UL33) -0.096
U2AF1 isoform 2 (UniProt Q01081) 0.036
TMEM9B (UniProt Q9NQ34) -0.016
VPS37A (UniProt Q8NEZ2) 0.098
WEE1 (UniProt P30291) -0.177
TNFAIP8 isoform 4 (UniProt O95379) -0.015
UBAP2L isoform 5 (UniProt Q14157) -0.029
WDR43 (UniProt Q15061) -0.008
UFD1 isoform 1 (UniProt Q92890) -0.01
TRAPPC6B (UniProt Q86SZ2) -0.016
UCHL5 isoform 3 (UniProt Q9Y5K5) -0.11
XPOT (UniProt O43592) -0.047
TMEM208 (UniProt Q9BTX3) -0.054
UFM1 (UniProt P61960) 0.12
UQCR10 (UniProt Q9UDW1) 0.046
USP7 (UniProt Q93009) 0.068
WDR46 (UniProt O15213) -0.055
TTI2 (UniProt Q6NXR4) -0.095
XPO1 (UniProt O14980) 0.051
TRMT10A (UniProt Q8TBZ6) -0.015
TMEM87B (UniProt Q96K49) 0.009
VPS13B (UniProt Q7Z7G8) 0.032
VPS33A (UniProt Q96AX1) 0.005
VWA3B isoform 6 (UniProt Q502W6) -0.214
